Source: PubChem
HNF4A DNA FP = change in binding of human HNF4 alpha to DNA; activity change, % at 10 µM; AID 1224865; 360,000 tested, 0.3% active; HNF4a-FITC DNA binding, fluorescence polarization, 1 h; in the data active = activity change above about 30%, passing the limit was not always enough
Target sequence (P41235 whole entry, looked up): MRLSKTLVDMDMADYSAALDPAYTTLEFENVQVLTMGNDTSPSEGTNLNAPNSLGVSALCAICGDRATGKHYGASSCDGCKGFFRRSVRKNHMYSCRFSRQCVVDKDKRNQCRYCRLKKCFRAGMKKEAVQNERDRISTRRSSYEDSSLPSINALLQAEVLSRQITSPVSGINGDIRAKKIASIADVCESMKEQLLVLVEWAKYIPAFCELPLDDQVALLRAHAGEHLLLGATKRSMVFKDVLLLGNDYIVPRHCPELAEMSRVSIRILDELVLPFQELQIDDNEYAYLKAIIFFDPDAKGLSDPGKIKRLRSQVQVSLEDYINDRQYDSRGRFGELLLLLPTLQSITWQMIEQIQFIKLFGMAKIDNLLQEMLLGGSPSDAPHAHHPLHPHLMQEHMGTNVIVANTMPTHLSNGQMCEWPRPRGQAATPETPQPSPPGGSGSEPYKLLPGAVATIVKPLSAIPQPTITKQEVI
CRFBP-R2 agonist = CRF-BP/CRF-R2 complex agonism | HEK293 CRF-R2/CRF-BP, calcium dye fluorescence (FLIPR); percent of saturating CRF peptide response | activation, % at 13.2 µM | 350,000 tested, 0.46% active;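 active = activation of at least 50%, plus an integration ratio under a set limit after plate pattern correction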;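 also: plate controls were neutral control wells without compound for no effect and CRF at EC100 for full effect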
TPT1 inhibitor = inhibitors of Candida albicans tRNA 2'-phosphotransferase TPT1; 300,000 tested, 0.81% active; recombinant caTPT1, FP RNA substrate dephosphorylation; inhibition, % at 5 µM;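 active = inhibition above the mean of all tested compounds plus 3 SD, set per screening campaign, cut at about 24% in these data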;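 also: plate controls were DMSO alone for no effect and ferristatin control at 100 nM for full effect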
IDE cell inh = cellular human IDE inhibition | HEK cells, FAbetaB cleavage, fluorescence polarization | inhibition, % at 5.59 µM | 320,000 tested, 0.41% active;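 active = percent inhibition above the average of all tested compounds plus 3 SD, set per screening campaign, cut at about 16% in these data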;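 also: IDE supplied by intact live HEK cells; FP after avidin binding of uncleaved biotin substrate so inhibition keeps polarization high; 0% = DMSO wells and 100% = 60 µM reference IDE inhibitor Ii1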
IDE act = IDE (human) activation, cell-based. 340,000 tested, 0.073% active. P14735. HEK cells, FAbeta-B cleavage, fluorescence polarization; 0% vehicle, 100% cell-free pure enzyme wells. activation, % at 5.96 µM;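 active = activation above the mean of all tested compounds plus 3 SD, set per screening campaign, cut at about 17% in these data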
caTPT1 confirm = TPT1 (C. albicans) inhibition, confirmation | shares compounds with TPT1 inhibitor | recombinant caTPT1, fluorescence polarization, RNase T1 coupled | inhibition, % at 5 µM | 2,400 tested, 74% active | AID 2149;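 active = inhibition above the primary screen limit, the mean inhibition of all tested compounds plus 3 SD, cut at about 25% in these data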
RNase T1 counter = RNase T1 inhibition in TPT1 counter-screen | AID 2153 | shares compounds with TPT1 inhibitor | inhibition, % at 5 µM | 2,400 tested, 83% active | RNase T1 cleavage, fluorescence polarization, 1536-well;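 active = inhibition above the solvent-only control well mean plus 3 SD, limit set per screening run, cut at about 23% in these data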;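 also: plate controls were DMSO wells with enzyme for no effect and wells without RNase T1 for full effect; inhibitors block cleavage so intact labeled substrate keeps polarization high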
Target sequence (P00651 whole entry, looked up): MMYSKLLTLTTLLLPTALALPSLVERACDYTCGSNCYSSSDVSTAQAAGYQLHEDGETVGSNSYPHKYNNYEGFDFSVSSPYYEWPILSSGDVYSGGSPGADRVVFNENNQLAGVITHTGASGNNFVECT
Active calls of the source: *; x = not tested or not shown; + = active, no number. The list is not random: actives were taken first. Their share in the collection is about 1.4%.

SMILES	HNF4A DNA FP	CRFBP-R2 agonist	TPT1 inhibitor	IDE cell inh	IDE act	caTPT1 confirm	RNase T1 counter
CC(=O)c1c(N2CCN(CCO)CC2)nc(=S)n(-c2ccccc2)c1C	3.4	1.6	-9.2	9.8	-1.7	x	x
Cc1ccc2nc3sc(C(=O)N4CCCc5ccccc54)c(N)c3cc2c1	39.2*	15.7	37.6*	-0.2	-1.5	55.7*	64.4*
Cc1ccnc(NCc2ccc(Cl)cc2)c1	-1.3	-0.5	0.1	0.4	2.9	x	x
Cc1ccc(S(=O)(=O)N2CCOCC2)cc1C(=O)NCc1ccccn1	4.9	0.5	x	0.0	1.2	x	x
CCN(CC)C1=CC2=CC(=C(C#N)C#N)CCC2CC1 (configuration not stated)	-99.1	533.1	32.2*	-20.1	44.4*	21.8	37.1*
CCCn1c(/C=C/c2ccco2)nc2ccccc21	3.7	15.5	25.0*	2.1	-2.8	38.3*	50.9*
CN(C)c1ccc(/C=N/N(CCC#N)C2=NS(=O)(=O)c3ccccc32)cc1	10.1	20.6	26.9*	-2.5	0.1	8.5	16.8
CCOc1cccc2c1OC(c1cc(OC)c(OC)c(OC)c1)N1N=C(c3ccc(C)o3)CC21 (configuration not stated)	128.5	2.5	114.5*	2.5	-5.0	10.3	15.3
Cc1ccc(C(=O)/C=C/c2ccc(-c3ccc(C)cc3)o2)cc1	5.8	22.8	38.8*	-3.3	-7.3	72.0*	79.2*
COc1ccc(C(=O)Cn2nnc(-c3ccccc3NC(=O)C3CCCCC3)n2)cc1	8.1	7.4	29.6*	3.5	6.6	43.0*	54.5*
O=C(COC(=O)CNC(=O)c1ccc(Cl)cc1)Nc1ccc(Cl)cn1	1.4	0.3	x	3.6	-6.7	x	x
COc1ccc(C)cc1Nc1n[n+](-c2ccccc2)c(-c2cc([N+](=O)[O-])cc(OC)c2O)s1	206.9	21.4	24.2*	-5.4	-6.4	119.6*	120.2*
Cc1cc(N2CCCC2)ccc1/C=C1/C(=O)N(C)C(=S)N1C	21.7	5.3	73.5*	30.8*	-63.1	67.3*	76.5*
O=C(COc1ccccc1)c1cn(CC(=O)N2CCOCC2)c2ccccc12	7.6	36.5	27.3*	4.1	-5.2	25.9*	36.6*
CCCn1cc([C@@H]2C[C@H]3CN(Cc4cccc(Cl)c4)C(=O)[C@]34CCCN24)c(C)n1	-0.7	2.6	3.3	2.2	4.1	x	x
COc1ccc(C(=O)Nc2cc(C(C)=O)c(/C=C/N(C)C)oc2=O)cc1	116.8*	155.3*	114.1*	9.8	-24.9	125.4*	129.7*
O=C(NCCCN1CCOCC1)c1ccccc1N1C(=O)[C@@H]2Cc3c([nH]c4ccccc34)C(c3ccccc3)N2C1=O (some centres not stated)	2.2	x	x	x	x	x	x
O=C(O)CN1C(=O)/C(=C/c2ccc(N3CCCCC3)o2)SC1=S	-8.9	5.6	8.9	-0.9	-28.8	x	x
Cc1ccc(S(=O)(=O)N(Cc2ccccc2F)C(=O)N2CCN(C)CC2)cc1	-2.0	0.0	0.8	-2.9	3.3	x	x
COc1cc(/C=C2\CC/C(=C\c3cc(OC)c(O)c(OC)c3)C2=O)cc(OC)c1O	25.0	5.4	91.0*	7.4	-3.0	95.0*	100.6*
COc1ccccc1NS(=O)(=O)c1ccc(C(=O)Nc2ncccc2O)cc1	-1.2	-0.8	x	-3.6	3.0	x	x
Nc1nc2c(c(=O)[nH]1)CN(Cc1ccccc1)CC2	-1.9	-1.2	1.6	-9.4	3.7	x	x
CN1CCN(C(=O)/C(=C/c2ccc(N(C)C)cc2)NC(=O)c2ccccc2)CC1	-1.2	3.5	44.9*	-2.5	-2.2	48.2*	58.1*
COc1ccc(OCC(=O)N/N=C(\C)c2cc3ccccc3o2)cc1	2.3	0.6	27.3*	-0.3	2.9	23.7	34.6*
COc1ccc(C(=O)OCC(=O)c2ccco2)cc1[N+](=O)[O-]	-2.4	-2.4	x	x	x	x	x
SMILES	HNF4A DNA FP	CRFBP-R2 agonist	TPT1 inhibitor	IDE cell inh	IDE act	caTPT1 confirm	RNase T1 counter
O=C(O)CC/C(=N/Nc1ccc([N+](=O)[O-])cc1)C(=O)O	1.2	-0.8	6.7	4.2	5.5	x	x
CS(=O)(=O)c1ccc2c(c1)sc1nc(=O)c(/C=C3/C=CC(=O)C(O)=C3)c(N)n12	27.2	28.3	45.3*	-9.0	-30.3	98.2*	104.0*
COC(=O)c1ccccc1NC(=S)NC(=O)COc1ccccc1	3.4	-3.7	-4.7	-8.5	0.8	x	x
Cc1ccc(NC(=O)c2ccc(NCCc3ccccc3)c([N+](=O)[O-])c2)cc1F	54.0*	1.7	58.7*	2.5	0.4	107.9*	112.8*
CCN(CC)S(=O)(=O)c1cccc(NC(=O)COC(=O)CCc2nc3ccccc3s2)c1	-3.2	-3.1	128.2*	0.5	1.1	6.4	13.3
Cc1[nH]c2ccccc2c1C(=O)CSc1nnc(C2CC2)o1	2.5	-0.2	x	0.9	-0.2	x	x
CCNc1ccc(Br)cc(C(=O)/C=C/c2c(Cl)cccc2Cl)c1=O	2.5	0.8	70.3*	3.2	-5.0	75.3*	84.2*
CCOc1ccc(C(=O)Nc2ccc(C(=O)N3CCOCC3)cc2)c(OCC)c1	3.2	-0.3	3.0	-1.1	3.9	x	x
Cc1cc(C)c2cc3c(N)c(C(=O)N4CCc5ccccc5C4)sc3nc2c1	9.4	2.0	26.1*	0.5	0.7	21.4	37.1*
CN(C)c1ccc(/C=C(\NC(=O)c2ccccc2)C(=O)NCCCN2CCOCC2)cc1	1.0	6.3	18.5	-1.1	4.1	x	x
CCOC(=O)N1CCN(c2cc(NCCC(=O)O)c3c4c(onc24)-c2ccccc2C3=O)CC1	96.8	-3.3	136.9*	8.8	5.4	185.3*	151.9*
CSc1cccc(NC(=O)NCc2cccc(CNC(=O)Nc3cccc(SC)c3)c2)c1	1.4	-1.6	50.6*	4.5	1.0	4.3	6.2
CN(C)c1ccc(/C=C(\NC(=O)c2ccccc2)C(=O)NCc2cccnc2)cc1	2.8	2.0	50.6*	-0.7	-0.2	68.0*	83.7*
CN1CCN(C(=O)CCCN2C(=O)/C(=C/c3cccc(Br)c3)SC2=S)CC1	3.0	2.6	x	x	2.9	x	x
O=C1/C(=C/c2ccc([N+](=O)[O-])cc2)C=C(c2ccccc2)N1c1ccccc1	24.6	16.3	34.6*	-3.9	2.8	11.8	22.9*
Cc1ccc(NC(=O)CO/N=C/c2ccc(N(C)C)cc2)cc1	72.0*	6.0	93.3*	9.7	-10.6	106.2*	113.2*
COC(=O)[C@@H](Cc1c[nH]c2ccccc12)NC(=O)C1CCCN(S(=O)(=O)c2ccc(C)cc2)C1 (some centres not stated)	-5.7	-0.6	x	x	1.6	x	x
Cc1noc(C)c1COc1ccc(C(=O)N2CCN(S(=O)(=O)c3ccc(F)cc3)CC2)cc1	-4.8	-1.3	x	x	3.9	x	x
